Shown are actives, neighbours in structure and some others; about 2.9% of the full set was active somewhere.
PAFAH1B3 inh = PAFAH1B3 enzyme inhibitors, primary screen, biochemical, fluorescence polarization, human; Platelet-activating factor acetylhydrolase IB subunit alpha1 (Homo sapiens), Q15102; recombinant PAFAH1B3, FP-rhodamine probe; inhibition, % at 3.39 µM; hit rate 0.28% among 340,000;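 active means inhibition above the screen-wide average of all tested compounds plus 3 SD, cut at about 25% in these data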
Target sequence (Q15102 whole entry, looked up): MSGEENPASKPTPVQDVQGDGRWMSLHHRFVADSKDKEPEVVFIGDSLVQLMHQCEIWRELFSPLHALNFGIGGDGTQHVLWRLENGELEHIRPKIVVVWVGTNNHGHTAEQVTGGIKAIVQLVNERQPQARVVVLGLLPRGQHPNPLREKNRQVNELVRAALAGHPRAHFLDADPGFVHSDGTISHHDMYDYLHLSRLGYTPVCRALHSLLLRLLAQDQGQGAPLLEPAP
PAFAH2 inh = PAFAH2 enzyme inhibitors, primary screen, biochemical, fluorescence polarization, human | hit rate 0.99% among 340,000 | recombinant PAFAH2, FP-rhodamine activity probe | inhibition, % at 3.39 µM | Platelet-activating factor acetylhydrolase 2, cytoplasmic (Homo sapiens), Q99487;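 active means inhibition above the mean over all tested compounds plus 3 SD, cut at about 30% in these data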;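 further: inhibitors block probe labeling of enzyme so polarization drops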
ZTA DNA inh = blocks Epstein-Barr virus ZTA, an EBNA-1 counter-screen; ZTA-DNA binding, fluorescence polarization; inhibition, % at 11 µM; hit rate 0.15% among 320,000; in the data active means inhibition above about 33%
EBNA-1 inh = EBNA-1 DNA-binding inhibitors, primary screen, biochemical, fluorescence polarization | inhibition, % at 14.8 µM | hit rate 0.34% among 300,000; in the data active means inhibition above about 28%
rCAG binder = binders of r(CAG) RNA repeats, primary screen, biochemical, fluorescence. r(CAG) RNA repeat, TO-PRO-1 dye displacement fluorescence. inhibition, % at 3 µM. hit rate 1.3% among 370,000;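 active means inhibition above the plate cutoff, the mean of all test compounds on that plate plus 3 SD, cut at about 35% in these data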;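 further: higher means more dye released from RNA so lower well fluorescence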
PAFAH1B2 inh = PAFAH1B2 enzyme inhibitors, primary screen, biochemical, fluorescence polarization, human; Platelet-activating factor acetylhydrolase IB subunit alpha2 (Homo sapiens), P68402; recombinant PAFAH1B2, FP-rhodamine activity probe; inhibition, % at 3.39 µM; hit rate 1.2% among 340,000; AID 492953, 2010;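 active means inhibition above the mean of all tested compounds plus 3 SD, cut at about 24% in these data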
Target sequence (P68402 whole entry, looked up): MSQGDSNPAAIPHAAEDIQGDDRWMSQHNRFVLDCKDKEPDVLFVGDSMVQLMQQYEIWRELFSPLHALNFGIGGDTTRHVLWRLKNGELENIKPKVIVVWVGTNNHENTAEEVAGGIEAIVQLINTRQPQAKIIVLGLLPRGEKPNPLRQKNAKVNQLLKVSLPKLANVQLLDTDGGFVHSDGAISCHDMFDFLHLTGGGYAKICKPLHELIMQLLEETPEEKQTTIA
rCAG binder conf = small molecules binding CAG repeat RNA – biochemical, fluorescence, confirmation | hit rate 70% among 4,300 | inhibition, % at 3 µM | AID 652065, 2013 | shares compounds with rCAG binder | r(CAG) RNA repeat, TO-PRO-1 dye displacement fluorescence;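 active means inhibition above a per-plate cutoff, the mean inhibition of sample wells plus 3 SD, cut at about 35% in these data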;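 further: loss of TO-PRO-1 fluorescence as compound displaces dye from 1x1 AA loop RNA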
dCAG dye counter = displacement of TO-PRO-1 from CAG DNA duplex, counter-screen for rCAG RNA repeat binder project, biochemical, fluorescence, TO-PRO-1 dye, d(CAG) DNA oligo; AID 652068, 2013; shares compounds with rCAG binder; inhibition, % at 3 µM; d(CAG) DNA oligo TO-PRO-1 dye displacement; hit rate 94% among 4,300;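 active means inhibition above its plate's cutoff, the mean test-well inhibition plus 3 SD, cut at about 4.8% in these data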;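 further: hits displace the dye from DNA and so lower well fluorescence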
DNA CAG DR = inhibitors of DNA CAG/GTC TO-PRO-1 complex, dose response, counter-screen for rCAG RNA repeat binder project, biochemical, fluorescence, TO-PRO-1 dye | shares compounds with rCAG binder | DNA CAG/GTC duplex TO-PRO-1 dye displacement fluorescence | IC50, µM | hit rate 20% among 250 | AID 686960, 2013; in the data active means IC50 below about 10 µM
A number is an active result; - = inactive; . = no result shown.

SMILES	PAFAH1B3 inh	PAFAH2 inh	ZTA DNA inh	EBNA-1 inh	rCAG binder	PAFAH1B2 inh	rCAG binder conf	dCAG dye counter	others
Cc1cc(C)c2nc(N3C(=O)C(O)=C(C(=O)c4ccco4)C3c3ccc(O)cc3)sc2c1 (stereo not drawn)	-	-	-	.	84	-	81	43
Cc1cc(NC(=O)/C=C/c2ccccc2Cl)no1	-	-	-	-	-	-	.	.
O=S(=O)(Nc1ccc(S(=O)(=O)Nc2cccc3ccccc23)cc1)c1ccccc1	-	-	-	-	35	30	-	5.5
COc1ccc(C(=O)CC(=O)c2ccc(F)cc2)cc1	.	.	-	-	-	.	.	.
Cc1cc(N)n2ncc(-c3ccc(F)cc3)c2n1	-	-	-	-	-	-	.	.
Cc1cc(C(=O)Nc2ccc(F)cc2)n(-c2ccccc2)n1	.	.	.	.	-	.	.	.
Cc1ccc(Nc2ccc(N)cc2S(=O)(=O)O)cc1	-	-	-	-	35.6	-	-	7.2
CCc1nc(SCC(=O)Nc2cc(C)ccc2OC)c2c(C)c(C)sc2n1	-	-	-	-	35	-	-	-
CCN(CC)c1nc(C)nc2c1nnn2Cc1ccccc1	.	.	.	.	-	.	.	.
COc1cc(N=Nc2cccc(S(N)(=O)=O)c2)c2ccccc2c1N	-	-	-	-	51.9	-	-	12.4
CC(C)n1c(O)c(N=Nc2ccc(Cl)c(C(=O)O)c2)c2ccccc21	-	-	-	-	38	-	36	9.0
COCCNC(=O)C1CCC(Cn2c(=S)[nH]c3ccccc3c2=O)CC1 (stereo not drawn)	-	-	-	-	-	-	.	.
CC(C)N1C(=O)S/C(=C\c2ccc(-c3ccc(Cl)c(C(=O)O)c3)o2)C1=O	-	-	-	-	51	-	47	16
COc1cc(/C=C2\SC(=S)N(NC(=O)c3ccccc3O)C2=O)ccc1O	-	-	-	-	55	-	-	13
COC(=O)[C@]12C[C@H](CC(=O)NCC34CC5CC(CC(C5)C3)C4)C(=O)N(Cc3ccco3)C1=C[C@H](COCc1ccccc1)O[C@@H]2C	.	.	.	.	-	.	.	.
Cc1ccc(S(=O)(=O)N2CCC(=O)N(C(COCc3cccc(C)c3)Cc3ccccc3)CC2)cc1 (stereo not drawn)	-	-	-	-	-	-	.	.
CN1CCN(c2nc3ccccc3nc2NS(=O)(=O)c2ccc(Br)cc2)CC1	-	-	.	.	-	-	.	.
Cc1cccc(C(=O)Nc2sc3c(c2C(=O)O)CCCC3)c1	-	-	-	-	40.9	-	-	9.3
CCOC(=O)c1c(N)sc(=S)c2c1CCC2	-	-	-	-	36	-	54	23	DNA CAG DR=-
N#Cc1c(NC(=S)NC(=O)c2ccccc2)sc2c1CCC2	-	-	-	-	-	-	.	.
COc1ccccc1C1NC(=O)NC(C)=C1C(=O)OC1CCCCC1 (stereo not drawn)	-	-	-	-	-	-	.	.
N#C/C(=C\c1ccc(O)c(O)c1)C(=O)NCCc1ccccc1	-	36	-	-	39	64	44	13
CCOc1cc(/C=N/N=C2/NC(=O)C(CC(=O)O)S2)ccc1OCc1ccccc1Cl (stereo not drawn)	-	-	-	-	63.7	-	46.0	13.1
Cc1cc(N2CCN(C(=O)Oc3ccc(C(F)(F)F)cc3)CC2)c2ccccc2n1	.	.	.	.	-	.	.	.
CCc1nnc(NS(=O)(=O)c2ccc(N/C=C/C(=O)c3ccc(C)cc3)cc2)s1	-	-	-	-	50	-	72	34	DNA CAG DR=9.6
SMILES	PAFAH1B3 inh	PAFAH2 inh	ZTA DNA inh	EBNA-1 inh	rCAG binder	PAFAH1B2 inh	rCAG binder conf	dCAG dye counter	others
O=C(CSCc1ccccc1)Nc1cccc(C(=O)Nc2ccccc2C(=O)O)c1	-	-	-	-	71.7	-	55.1	17.6
Cc1cccc(NC(=O)CNC(=O)CCc2nc3sc4c(c3c(=O)[nH]2)CCCC4)c1C	-	-	-	-	-	-	.	.
COc1ccc(Oc2c(Cl)cnn(CC(=O)C(c3ccccc3)c3ccccc3)c2=O)cc1	.	.	.	.	-	.	.	.
Cc1oc(-c2ccccc2)cc1C(=O)Nc1cccc(/C=C/C(=O)O)c1	-	-	.	.	47	-	39	9.0
CCCC(=O)OCC(=O)Nc1ccc(OC(F)F)cc1	-	-	-	-	-	-	.	.
CSc1ccc(/C=N/n2c(COc3ccccc3)n[nH]c2=S)cc1	-	-	-	-	-	-	.	.
CCN(Cc1ccccc1)S(=O)(=O)c1ccc(C(=O)Nc2nnc(C3CC3)o2)cc1	-	-	-	-	45.3	-	36.1	11.7
CC(=O)N(c1ccccc1)C1CCCC1	-	-	-	-	-	-	.	.
O=C(CSCc1ccc(Cl)cc1)Nc1cccc(C(=O)Nc2ccccc2C(=O)O)c1	-	-	-	-	75.6	-	82.6	43.3
N#Cc1c(C(F)(F)F)cc(-c2ccco2)nc1SCc1ccccn1	-	-	-	-	37.0	-	-	5.3
Cc1sc2nc3c(SC(C)C(=O)O)cc(C(=O)c4ccccc4O)cn3c(=O)c2c1C (stereo not drawn)	-	-	-	-	77	-	85	61
O=C(O)C(Cc1ccccc1)N1C(=O)/C(=C/c2cccs2)SC1=S (stereo not drawn)	.	.	.	.	67	.	49	18
N#C/C(=C\c1cn(CCOc2ccccc2)c2ccccc12)C(=O)NCc1ccco1	-	-	-	-	-	-	.	.
S=c1[nH]nc(-c2ccc(Cl)cc2)n1/N=C/C=C/c1ccco1	.	.	-	-	37	.	35	13
CCN1CCN(CCCNC(=O)c2ccc(/C=C3/Oc4ccccc4N(Cc4cccc(C)c4)C3=O)cc2)CC1	-	-	-	-	.	-	.	.
O=C(N/N=C/c1ccc(O)c(Br)c1)c1cc2c(ccc3ccccc32)o1	-	-	.	.	-	-	.	.

Screens as filed in PubChem.
